What was measured:
Settings in all cases: concentration: 1 μM, replicates: in singlicate; n = 1
TLK1 = tested on: TLK1
TLK2 = tested on: TLK2
TNIK = tested on: TNIK
TNK1 = tested on: TNK1
TNK2 = tested on: TNK2
TNNI3K = tested on: TNNI3K
TRKA = tested on: T1, TRKA
T1 construct: gene NTRK1

TRKB = tested on: TRKB
TRKC = tested on: T2, TRKC
T2 construct: gene NTRK3

TRPM6 = tested on: TRPM6
TSSK1B = tested on: TSSK1B
TSSK3 = tested on: TSSK3
TTK = tested on: TTK
TXK = tested on: TXK
[1] = tested on: TYK2(JH1domain-catalytic)
[2] = tested on: TYK2(JH2domain-pseudokinase)
TYRO3 = tested on: TYRO3
ULK1 = tested on: ULK1
ULK2 = tested on: ULK2
ULK3 = tested on: ULK3
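Note: KINOMEscan kinase panel screen.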

| Compound | %Inh (TLK1) | %Inh (TLK2) | %Inh (TNIK) | %Inh (TNK1) | %Inh (TNK2) | %Inh (TNNI3K) | %Inh (TRKA) | %Inh (TRKB) | %Inh (TRKC) | %Inh (TRPM6) | %Inh (TSSK1B) | %Inh (TSSK3) | %Inh (TTK) | %Inh (TXK) | %Inh [1] | %Inh [2] | %Inh (TYRO3) | %Inh (ULK1) | %Inh (ULK2) | %Inh (ULK3) |
| --- | --- | --- | --- | --- | --- | --- | --- | --- | --- | --- | --- | --- | --- | --- | --- | --- | --- | --- | --- | --- |
| CNC(=O)c1ccc(C)c(-n2c(C)cc(OCc3ccc(F)cc3F)c(Br)c2=O)c1 | 0% | 0% | 0% | 0% | 0% | 0% | 0% | 0% | 0% | 0% | 0% | 0% | 0% | 0% | 0% | 0% | 0% | 0% | 0% | 0% |
| O=C1NC(=O)C(c2ccc(Cl)cc2)=C1Nc1ccc(O)cc1 [SB-340867] | 10% | 0% | 0% | 46% | 0% | 0% | 0% | 5% | 0% | 9% | 0% | 0% | 100% | 18% | 0% | 0% | 0% | 0% | 0% | 10% |
| COc1ccc(Nc2nccc(N3CCC(NC(=O)c4cc5ccccc5s4)C3)n2)cc1 (stereo not drawn) [GSK1379738] | 3% | 0% | 0% | 11% | 18% | 0% | 60% | 32% | 0% | 39% | 0% | 19% | 0% | 67% | 9% | 26% | 0% | 5% | 0% | 14% |
| COC(=O)C(NC(=O)NC1CCN(c2ccnc(Nc3ccc(F)cc3)n2)C1)c1ccccc1 (stereo not drawn) [GSK1379712] | 14% | 6% | 17% | 0% | 0% | 24% | 51% | 6% | 29% | 44% | 14% | 23% | 3% | 0% | 13% | 22% | 0% | 0% | 3% | 4% |
| Fc1ccc(-c2nn3cccc(F)c3c2-c2ccncc2)cc1 [GW475620] | 0% | 0% | 32% | 0% | 12% | 0% | 15% | 0% | 2% | 0% | 0% | 14% | 14% | 5% | 22% | 9% | 0% | 12% | 0% | 12% |
| CNCc1ccc2nc(NC(=O)c3ccc(C(C)(C)C)cc3)cn2c1 | 0% | 0% | 8% | 0% | 1% | 6% | 39% | 58% | 28% | 1% | 0% | 0% | 0% | 8% | 0% | 24% | 0% | 20% | 15% | 58% |
| NS(=O)(=O)c1cccc(N/C=C2\C(=O)Nc3ccc(S(=O)(=O)Cc4c(Cl)cccc4Cl)cc32)c1 [GSK398099] | 75% | 0% | 91.8% | 0% | 26% | 4% | 49% | 0% | 29% | 37% | 21% | 14% | 0% | 6% | 30% | 27% | 0% | 13% | 4% | 19% |
| Cc1ccc(NC(=O)c2ccc(Cl)cc2)cc1-c1ccc(C(=O)Nc2ccncc2)cc1 [GSK1398467] | 8% | 3% | 0% | 9% | 25% | 21% | 0% | 0% | 25% | 19% | 18% | 6% | 0% | 8% | 0% | 17% | 0% | 0% | 0% | 0% |
| O=C(Nc1n[nH]c2nc(-c3cccs3)c(Br)cc12)C1CCCC1 [SB-743341] | 0% | 0% | 0% | 0% | 0% | 0% | 16% | 22% | 9% | 0% | 24% | 0% | 37% | 7% | 0% | 7% | 1% | 26% | 32% | 0% |
| c1ccc(-c2ccnc3[nH]ccc23)cc1 [SB-693578] | 7% | 0% | 8% | 0% | 9% | 11% | 22% | 67% | 37% | 0% | 28% | 2% | 6% | 28% | 63% | 73% | 0% | 33% | 0% | 33% |
| CNc1cc(-c2ccc3c(N)n[nH]c3c2)nc(N)n1 [GSK2224810] | 25% | 20% | 8% | 0% | 0% | 2% | 11% | 0% | 0% | 0% | 0% | 31% | 0% | 0% | 7% | 43% | 0% | 36% | 17% | 5% |
| CC[C@@H]1CO[C@H](C(=O)Nc2ccccc2)CN1c1cc(-c2ccc3c(N)n[nH]c3c2)nc(NC)n1 [GSK2376236] | 21% | 0% | 0% | 4% | 0% | 17% | 9% | 0% | 0% | 35% | 0% | 13% | 0% | 0% | 0% | 0% | 0% | 13% | 10% | 4% |
| CNc1nc(-c2ccc3c(N)n[nH]c3c2)cc(N2C[C@@H](C(=O)Nc3ccccc3)CC[C@H]2C)n1 [GSK2298859] | 0% | 0% | 0% | 0% | 3% | 0% | 77% | 2% | 0% | 0% | 0% | 6% | 21% | 10% | 22% | 13% | 0% | 0% | 0% | 0% |
| O=C1NC(=O)C(c2ccc(Cl)cc2)=C1Nc1cccc(Cl)c1 [SB-317651] | 12% | 0% | 0% | 0% | 0% | 0% | 23% | 21% | 0% | 0% | 0% | 18% | 0% | 12% | 0% | 0% | 0% | 11% | 25% | 1% |
| Cc1ccc(NC(=O)Nc2ccccc2)cc1-c1ccc(C(=O)Nc2ccncc2)cc1 [GSK1398471] | 19% | 4% | 0% | 18% | 13% | 49% | 23% | 0% | 0% | 27% | 0% | 0% | 2% | 0% | 0% | 0% | 15% | 12% | 0% | 7% |
| COc1ccc(CSc2nnc(-c3ccc4nccn4c3)o2)cc1C(F)(F)F | 6% | 13% | 0% | 0% | 3% | 0% | 18% | 0% | 38% | 0% | 0% | 1% | 64% | 6% | 8% | 5% | 3% | 0% | 4% | 0% |
| O=C(Nc1n[nH]c2nc(-c3cccs3)c(Br)cc12)C1CC1 [SB-735297] | 5% | 0% | 17% | 33% | 0% | 98.6% | 6% | 41% | 17% | 18% | 0% | 0% | 0% | 22% | 9% | 0% | 12% | 0% | 6% | 3% |
| COc1ccc2cc(-c3nc(-c4ccccc4C(C)C)[nH]c3-c3ccncc3)ccc2c1 [SB-660566] | 0% | 0% | 0% | 32% | 14% | 15% | 0% | 13% | 1% | 18% | 54% | 31% | 0% | 35% | 7% | 27% | 0% | 19% | 0% | 14% |
| CC(=O)c1c(C)c2cnc(Nc3ccc(N4CCNCC4)cn3)nc2n(C2CCCC2)c1=O | 0% | 0% | 0% | 0% | 7% | 0% | 0% | 0% | 0% | 0% | 0% | 0% | 92.1% | 5% | 0% | 0% | 0% | 0% | 45% | 0% |
| CS(=O)(=O)CCNCc1nc(-c2ccc3ncnc(Nc4ccc(OCc5ccccc5)c(Cl)c4)c3c2)cs1.Cl [GW582764] | 0% | 0% | 0% | 4% | 14% | 0% | 0% | 41% | 54% | 0% | 19% | 8% | 0% | 6% | 30% | 35% | 0% | 5% | 0% | 3% |
| Cc1ccccc1-c1cc(-c2c[nH]nc2-c2ccccn2)ccn1 [GW680061] | 0% | 0% | 8% | 0% | 16% | 0% | 0% | 0% | 16% | 0% | 1% | 15% | 6% | 0% | 0% | 18% | 35% | 0% | 0% | 13% |
